Screening results from PubChem BioAssay.
Hits are enriched below; roughly 11% of the tested compounds scored in any of these assays.
Tau fluor cs: Counterscreen qHTS for Inhibitors of Tau Fibril Formation, Fluorescence Polarization. tau K18 P301L Alexa594 fluorescence, heparin fibrillization. Potency, µM (top dose mostly 57.7 µM), without a hit: at the highest dose activity change, negative = decrease. hit rate 0.93% among 280,000. AID 1463, 2008; further: potency means the concentration at half of the fitted maximal effect; nearly all actives have a fitted effect of over 55% in size
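Human K18 P301L tau (15 uM unlabeled plus 0.24 uM Alexa 594-labeled, final) in 100 mM sodium acetate pH 7 was mixed with compound and 20 uM heparin and incubated 6 hr at 37 C.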
Coupling enz: qHTS Assay for Inhibitors of Fructose-1,6-bisphosphate Aldolase from Giardia Lamblia: Coupling assay counterscreen; hit rate 0.67% among 290,000; AID 2472, 2010; activity change, negative = inhibition, % at 58.2 µM, hits read low; coupling enzyme system counterscreen, AmpLite Red fluorescence; in the data active means activity change below about -30%
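Compounds tested against the coupling enzymes alone at 57.5 uM final; readout was AmpLite Red fluorescence (525/598 nm) after 20 min at RT.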
G9a block: qHTS Assay for Inhibitors of Histone Lysine Methyltransferase G9a; G9a H3K9 monomethylation, AlphaScreen, 2 h; Histone-lysine N-methyltransferase EHMT2 (Homo sapiens), Q96KQ7; hit rate 8.8% among 350,000; Potency, µM (series often up to 102 µM), inactives show at the highest dose activity, negative = inhibition, actives largely listed as inhibitors; AID 504332, 2011; further: potency means the concentration at half of the fitted maximal effect; nearly all actives have a fitted effect of over 75% in size
Target sequence (Q96KQ7 913-1193 limits assumed): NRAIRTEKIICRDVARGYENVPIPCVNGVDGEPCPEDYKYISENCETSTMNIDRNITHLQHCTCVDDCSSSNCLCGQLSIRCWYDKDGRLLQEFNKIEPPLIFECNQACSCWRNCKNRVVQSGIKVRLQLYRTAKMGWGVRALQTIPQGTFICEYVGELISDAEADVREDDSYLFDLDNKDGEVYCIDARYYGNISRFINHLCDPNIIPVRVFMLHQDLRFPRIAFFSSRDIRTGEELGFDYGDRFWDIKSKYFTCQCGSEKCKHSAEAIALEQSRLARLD
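Readings reflect AlphaScreen signal from monomethyl-H3K9 antibody detection. HMT at 20 nM; substrate b-H3K9 500 nM; cofactor SAM 20 uM; 2 h RT reaction; compounds tested as titrations in qHTS with 15 min preincubation.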
Tau FP inhib: qHTS for Inhibitors of Tau Fibril Formation, Fluorescence Polarization | K18 P301L tau heparin fibrillization, Alexa594 FP, 6 h | Potency, µM (series often up to 57.7 µM), without a hit: top-dose activity, negative = inhibition, most hits filed as inhibitors | Microtubule-associated protein tau (Homo sapiens), P10636 | hit rate 0.39% among 280,000; further: potency means the concentration at half of the fitted maximal effect; nearly all actives have a fitted effect of over 55% in size
Target sequence (P10636 561-689 P618L limits assumed): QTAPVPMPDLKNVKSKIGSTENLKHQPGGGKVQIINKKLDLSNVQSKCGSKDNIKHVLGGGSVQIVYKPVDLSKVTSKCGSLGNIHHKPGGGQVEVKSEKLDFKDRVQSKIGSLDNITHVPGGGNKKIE
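Heparin (20 uM) drove fibril formation of recombinant tau K18 P301L, 15 uM unlabeled with 0.24 uM Alexa 594 label, for 6 hr at 37 C in 100 mM sodium acetate pH 7. Fluorescence polarization (555/632 nm) read 1 hr after 30 uM ThT.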
Tau fibril ThT: qHTS for Inhibitors of Tau Fibril Formation, Thioflavin T Binding. Microtubule-associated protein tau (Homo sapiens), P10636. recombinant tau K18 P301L (four-repeat tau fragment), heparin-induced fibrillization, ThT fluorescence. Potency, µM (doses to about 57.4 µM), for inactives: at the highest dose activity, negative = inhibition, actives largely listed as inhibitors. hit rate 2.1% among 270,000. AID 1460, 2008; further: potency means the concentration at half of the fitted maximal effect; nearly all actives have a fitted effect of over 55% in size
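Heparin-induced fibrillization of the P301L-mutant K18 repeat-domain fragment of human tau was followed by ThT binding in quantitative high-throughput format.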
Sfp inh: qHTS Assay for Inhibitors of Bacillus subtilis Sfp phosphopantetheinyl transferase (PPTase) | 4'-phosphopantetheinyl transferase ffp (Bacillus subtilis), Q9F4F7 | Biochemical Sfp PPTase activity, qHTS | Potency, µM, for inactives: largest response in the series, negative = inhibition, hits mostly inhibitors | hit rate 3.5% among 310,000 | AID 1490, 2009;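 further: the enzyme is Sfp with the accession as filed and its product quenches rhodamine fluorescence; potency means the concentration at half of the fitted maximal effect; 0% = enzyme reaction without inhibitor and -100% = no enzyme wells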
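Fluorescence-quenching assay: 15 nM Sfp-PPTase preincubated 15 min at room temperature with compound, then 5 uM rhodamine-CoA and 12.5 uM BHQ-2-labelled YbbR peptide added. Fluorescence (ex 525/em 598 nm) read at start and after 30 min; difference gives rate.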
The depositor's hits bear a star; ? = inconclusive; / = no result given; [ ] = remark or other dose. Unless noted, the call rests on the fitted dose curve; in most records, active means well fitted curve in the direction sought with a large enough effect; inconclusive means small, poorly fitted or top-dose-only effect, or another doubt; inactive means no such curve, though single readings can be large; an effect the other way counts as inactive or inconclusive. Unless noted, on the % scale 0 is the no-effect control and ±100 the full control effect.

SMILES | Tau fluor cs | Coupling enz | G9a block | Tau FP inhib | Tau fibril ThT | Sfp inh
COc1cccc(CN2CCNC(=O)C2CC(=O)N2CCCCO2)c1OC (centres undefined) | -1.3% | -44.6* | 70.8µM* | 1.8% | -5.6% | -24.3%
O=C(NNC(=O)c1cccnc1SCc1cccc([N+](=O)[O-])c1)c1cccnc1 | -10.0% | -1.4 | 35.5µM* | 1.4% | -8.6% | 2.2%
Cc1cc(Br)ccc1NC(=O)CN1C(=O)C2CC=CCC2C1=O (centres undefined) | / | / | 0.794µM* | / | / | /
CCc1ccccc1NC(=S)Nn1cnnc1 | / | / | 10µM* | / | / | 35.5µM*
O=C(O)c1cccc(S(=O)(=O)Nc2ccccc2-c2ccccc2)c1 | -0.6% | -0.4 | ? | -4.4% | -1.5% | 17.9%
Cc1ccc(-c2[nH]c3ccccc3c2SCCNC(=O)c2ccc(S(=O)(=O)N(C)C)cc2)cc1 | ? | / | -39.7%[59 µM] | 7.5% | -2.4% | /
O=C(O)c1ccccc1Oc1ccc(Oc2ccccc2)cc1 | / | 12.6 | -9.9% | / | / | 5.3%
Nc1cc(N)cc(C(=O)OCC(=O)Nc2cc(S(=O)(=O)N3CCCCC3)ccc2Cl)c1 | ? | -4.1 | 31.6µM* | 14.6% | -1.2% | 16.4%
Cc1cccc(-n2c(SCC(N)=O)nnc2-c2ccco2)c1 | / | 1.0 | 52.8% | / | / | 8.0%
CCCCC[C@H]1CN(CCc2ccccc2)C(=O)[C@@H]1CC(=O)NCc1ccc(OC)cc1 | / | 3.7 | 44.7µM* | / | / | -6.9%
O=C1/C(=C\c2ccc(O)c(O)c2)Oc2cc(O)ccc21 | / | -2.2 | / | / | / | ?
CCOC(=O)CC(NC(=O)c1ccc(C)cc1)c1ccc(OC)cc1 (centres undefined) | -5.9% | 2.5 | -2.1% | 0.9% | -4.4% | 26.2%
CCc1ccc(C(=O)NNC(=O)c2cccc(S(=O)(=O)N3CCN(C)CC3)c2)cc1 | / | / | 56.2µM* | / | / | /
COc1cccc(CNCc2ccc(C(=O)O)cc2)c1OC | 10.4% | 2.3 | -34.8% | 3.1% | 4.9% | 12.1%
C/C(=C\C[Si](C)(C)C)CC[C@H](O)C1=CCCCC1=O | -2.7% | -1.1 | / | -3.9% | -4.4% | 9.0%
O=C(NCCc1ccccc1)C1CCN(Cc2cc3ccccc3n2Cc2cccc(Cl)c2)CC1 | -16.6% | / | 10.3%[59 µM] | -5.5% | -8.5% | /
CCOC(=O)c1[nH]c(Cc2[nH]c(C(=O)OCC)c(C)c2CCC(=O)OC)c(CCC(=O)OC)c1C | -9.7% | -5.2 | 39.8µM* | 7.9% | -13.8% | 56.2µM*
CCCc1ccc(Oc2cn[nH]c2-c2ccc(O)c(C)c2O)cc1 | 14.1µM*[quencher] | -1.6 | -38.6% | -6.0% | 25.1µM* | 21.1%
COc1ccccc1NC(=O)C(=O)NCC(c1ccc2c(c1)OCO2)N1CCN(C)CC1 (centres undefined) | -12.3% | / | -5.7%[59 µM] | -2.6% | -4.6% | /
CCOC(=O)C1CCCN(C(=O)CSCc2ccccc2)C1 (centres undefined) | 2.4% | 1.6 | 4.1%[12.7 µM] | 3.6% | -4.5% | 3.9%
COC(=O)c1ccccc1S(=O)(=O)N(Cc1ccco1)Cc1cc2cc(OC)ccc2[nH]c1=O | -11.8% | 2.5 | ? | 4.3% | -12.8% | 22.4µM*
CCOc1ccc(CCNC(=O)c2cc3c(s2)-c2ccccc2OC3)cc1OCC | -28.2% | / | -4.0%[59 µM] | -21.0% | -16.7% | /
NC(=O)C1CCN(c2ncnc3c2cnn3-c2cccc(Cl)c2)CC1 | -8.7% | / | 2.9%[59 µM] | -3.5% | -1.6% | /
COc1cccc(NC(=O)CN(C)C(=O)c2ccc(-c3ccccc3Cl)o2)c1 | / | / | -18.5% | / | / | -8.7%
Clc1cccc(Cl)c1/C=C/c1nc2ccccc2[nH]1 | ? | 0.7 | 0.2% | ? | -12.2% | 3.0%
Nc1nc(Nc2ccccc2)nc2ccccc12 | -12.9% | -0.8 | ? | -0.3% | -0.7% | -11.7%
